Measurements reported in PubChem BioAssay (NCATS).
Records with an inconclusive call do not appear. Active and inactive are the calls of the source. Unless noted, calls follow the shape of the dose curve; as a rule, active = well fitted curve in the direction sought with a large enough effect; inconclusive = small, poorly fitted or top-dose-only effect, or another doubt; inactive = no such curve, though single readings can be large; an effect the other way counts as inactive or inconclusive.

How the values were obtained:
[1] = biological target: Glucocorticoid receptor (Homo sapiens) (UniProt P04150); test: GR-GFP Redistribution (AID 450;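 active = compounds whose dose series gives a full or clear partial fitted curve of increased nuclear translocation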; also: potency is read from the fitted curve at half-maximal effect); conditions: U2OS GR-GFP nuclear translocation, laser cytometry, 2 h
[2] = biological target: Glucocorticoid receptor (Homo sapiens) (UniProt P04150); test: GR-EFC Redistribution (AID 451; calls by dose curve; also: potency is read from the fitted curve at half-maximal effect); conditions: CHO-K1 GR-EFC translocation, beta-gal luminescence, 2 h
Outline: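 CHO-K1 cells stably expressing nuclear-localized β-gal enzyme acceptor and GR fused C-terminally to the enzyme donor fragment; ligand-driven nuclear translocation restores β-gal by complementation. Compounds titrated up to 46 uM final, 2 h at 37 °C; luminescence read.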

[3] = biological target: Mitogen-activated protein kinase 10 (Mus musculus) (UniProt Q61831); test: JNK3 AlphaScreen Assay (AID 530; active = well fitted curve in either direction with a large enough effect, not every such curve was filed as active;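 also: kinase came from lysate of stimulated human HepG2 cells; signal reports phosphorylation of biotinylated GST-cJun 1-79 at Ser73 with 10 µM ATP; series mostly up to about 57 µM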)
Outline: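 Phosphorylation of biotinylated GST-cJun(1-79) at Ser73 is measured by AlphaScreen proximity luminescence. Enzyme is JNK3 in HepG2 lysates activated with interleukin-1beta and tumor necrosis factor alpha; ATP is 10 uM final.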

[4] = biological target: Ubiquitin carboxyl-terminal hydrolase 1 (Homo sapiens) (UniProt O94782); test: Inhibitors of USP1/UAF1: Pilot qHTS (AID 504865);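 also: rhodamine fluorescence freed from ubiquitin-rhodamine substrate followed over time; top concentration of the series differs between compounds; nearly all actives have a fitted effect of over 35% in size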
Outline: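 USP1/UAF1 complex (1nM) preincubated with compound 15 min at room temperature, then Ub-Rho substrate (150nM final) added. Fluorescence read kinetically at 480/540 nm, 6 reads every 60 seconds. Buffer: 50mM HEPES pH 7.8, 0.5mM EDTA, 0.1 mg/ml BSA, 1mM TCEP, 0.01% Tween-20.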

[5] = biological target: DNA dC->dU-editing enzyme APOBEC-3G (Homo sapiens) (UniProt Q9HC16); test: qHTS for inhibitors of Vif-A3G interactions: Validation (AID 588379)
Outline: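 Yellow fluorescence (Ex 488, Em 500-530) of Vif-coexpressing HeLa A3G-eYFP cells, scanned by Acumen cytometer, reports blocked A3G degradation. Cells plated at 700/well overnight at 37 deg C before compound addition, then a further overnight compound incubation at 37 deg C.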

[6] = test system: Zika virus NS2B-NS3 protease; test: Primary screen GU AMC qHTS for Zika virus inhibitors (AID 1347154); also: nearly all actives have a fitted effect of over 70% in size
Outline: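 Unlinked Zika NS2B hydrophilic domain/NS3 protease domain noncovalent complex (25 nM final) in 10 mM Tris-HCl pH 8.0, 0.01% Tween 20, with AMC peptide substrate. Fluorescence (ex 340, em 450 nm) change over 15 min, room temperature; percent inhibition fitted to 4-parameter Hill equation.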

[7] = Counterscreen qHTS for small molecule stabilizers of the endoplasmic reticulum resident proteome: GLuc-NoTag assay (AID 1508627); also: series mostly up to about 76 µM
Outline: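 Secreted GLuc lacking the SERCaMP modification is measured in SH-SY5Y cells exposed to compound for 19 h and then to thapsigargin (100 nM, 4 h) to deplete ER calcium; hits retested at 11 concentrations, up to 76.6 uM.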

Measured: Potency

Sequence of Glucocorticoid receptor (Homo sapiens) (P04150 whole entry, looked up, the tested form may be a part): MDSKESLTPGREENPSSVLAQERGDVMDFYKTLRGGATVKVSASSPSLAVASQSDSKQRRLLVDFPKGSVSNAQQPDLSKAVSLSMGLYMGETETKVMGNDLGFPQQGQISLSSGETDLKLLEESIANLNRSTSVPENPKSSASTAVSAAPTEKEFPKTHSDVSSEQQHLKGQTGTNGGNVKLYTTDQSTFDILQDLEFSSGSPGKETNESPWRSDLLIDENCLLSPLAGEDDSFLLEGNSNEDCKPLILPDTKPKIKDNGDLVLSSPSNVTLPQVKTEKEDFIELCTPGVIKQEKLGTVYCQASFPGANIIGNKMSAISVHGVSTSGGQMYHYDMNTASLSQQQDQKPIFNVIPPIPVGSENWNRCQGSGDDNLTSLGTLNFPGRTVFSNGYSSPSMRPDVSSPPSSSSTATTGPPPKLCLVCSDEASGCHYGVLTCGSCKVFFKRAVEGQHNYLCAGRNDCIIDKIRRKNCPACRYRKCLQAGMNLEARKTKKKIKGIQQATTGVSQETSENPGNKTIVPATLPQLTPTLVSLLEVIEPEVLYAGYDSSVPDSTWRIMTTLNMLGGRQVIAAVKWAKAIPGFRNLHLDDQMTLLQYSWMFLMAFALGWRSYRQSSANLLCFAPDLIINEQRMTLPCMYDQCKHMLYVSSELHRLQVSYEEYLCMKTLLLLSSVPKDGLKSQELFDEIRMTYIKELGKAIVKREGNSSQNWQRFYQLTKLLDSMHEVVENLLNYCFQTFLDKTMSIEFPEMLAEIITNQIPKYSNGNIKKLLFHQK
Sequence of Ubiquitin carboxyl-terminal hydrolase 1 (Homo sapiens) (O94782 whole entry, looked up): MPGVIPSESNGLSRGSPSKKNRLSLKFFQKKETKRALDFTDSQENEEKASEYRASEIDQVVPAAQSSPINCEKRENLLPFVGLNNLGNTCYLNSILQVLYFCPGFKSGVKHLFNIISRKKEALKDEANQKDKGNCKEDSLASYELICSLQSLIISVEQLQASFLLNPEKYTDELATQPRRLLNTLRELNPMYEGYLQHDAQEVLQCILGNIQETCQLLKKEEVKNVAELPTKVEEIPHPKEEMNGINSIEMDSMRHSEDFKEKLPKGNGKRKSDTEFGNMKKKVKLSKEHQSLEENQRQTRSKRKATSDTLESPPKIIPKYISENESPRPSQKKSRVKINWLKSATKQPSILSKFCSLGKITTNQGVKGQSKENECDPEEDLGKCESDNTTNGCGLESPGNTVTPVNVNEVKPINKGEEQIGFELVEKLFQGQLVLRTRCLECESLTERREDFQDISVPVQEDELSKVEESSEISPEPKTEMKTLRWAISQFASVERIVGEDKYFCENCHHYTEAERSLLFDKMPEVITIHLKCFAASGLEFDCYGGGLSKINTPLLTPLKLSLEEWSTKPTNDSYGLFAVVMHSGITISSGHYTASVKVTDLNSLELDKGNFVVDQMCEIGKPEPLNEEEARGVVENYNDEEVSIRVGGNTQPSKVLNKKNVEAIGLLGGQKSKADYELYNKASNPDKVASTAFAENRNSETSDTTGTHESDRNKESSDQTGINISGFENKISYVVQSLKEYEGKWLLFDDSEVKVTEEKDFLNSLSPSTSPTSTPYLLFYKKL
Sequence of DNA dC->dU-editing enzyme APOBEC-3G (Homo sapiens) (Q9HC16 whole entry, looked up): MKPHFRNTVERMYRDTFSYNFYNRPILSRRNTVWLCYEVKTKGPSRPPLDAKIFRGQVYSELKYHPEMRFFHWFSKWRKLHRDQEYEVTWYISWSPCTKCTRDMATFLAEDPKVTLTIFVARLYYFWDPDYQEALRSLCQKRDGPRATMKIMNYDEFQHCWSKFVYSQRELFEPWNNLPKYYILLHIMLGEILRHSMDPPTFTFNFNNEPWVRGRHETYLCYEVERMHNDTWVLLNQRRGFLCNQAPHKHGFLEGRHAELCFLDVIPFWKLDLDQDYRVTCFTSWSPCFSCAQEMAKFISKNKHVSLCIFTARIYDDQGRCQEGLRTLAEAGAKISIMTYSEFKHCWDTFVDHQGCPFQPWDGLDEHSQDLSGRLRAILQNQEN

CN1CC[C@@H]2CN3CCc4cccc(c43)[C@H]2C1
inactive: [1] > 46 µM | [2] > 46 µM | [3] | [4] | [5] | [6] | [7]
